From PubChem
D1 PAM: Potentiators of Human D1 Dopamine Receptor: qHTS; D(1A) dopamine receptor (Homo sapiens), P21728; HEK293 TREx D1 cells, calcium flux, dopamine EC20 potentiation; potentiation, % at 10 µM; hit rate 0.036% among 360,000; in the data active = potentiation above about 30%
D1 agonist: Allosteric Agonists of the Human D1 Dopamine Receptor: qHTS; D(1A) dopamine receptor (Homo sapiens), P21728; HEK293 T-REx D1 cells, calcium flux, agonist mode; activation, % at 2 µM; hit rate 1% among 360,000; in the data active = activation above about 30%
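Agonism was scored from calcium flux recorded over 180 s (1 read/s) after pintool compound addition, following a 10-cycle baseline. Cells were inducible force-coupled HEK293 TREx D1, plated overnight at 30 C and loaded with no-wash calcium dye.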
D3 antag: qHTS of D3 Dopamine Receptor Antagonist: qHTS; D(3) dopamine receptor (Homo sapiens), P35462; D3R cells, DiscoveRx beta-arrestin luminescence, antagonist mode; hits give low values; max response, negative = inhibition, %; hit rate 2.5% among 360,000; AID 652054, 2013; in the data active = max response below about -50%; inconclusive = no clear call, values can overlap the other calls
Target sequence (P35462 whole entry, looked up): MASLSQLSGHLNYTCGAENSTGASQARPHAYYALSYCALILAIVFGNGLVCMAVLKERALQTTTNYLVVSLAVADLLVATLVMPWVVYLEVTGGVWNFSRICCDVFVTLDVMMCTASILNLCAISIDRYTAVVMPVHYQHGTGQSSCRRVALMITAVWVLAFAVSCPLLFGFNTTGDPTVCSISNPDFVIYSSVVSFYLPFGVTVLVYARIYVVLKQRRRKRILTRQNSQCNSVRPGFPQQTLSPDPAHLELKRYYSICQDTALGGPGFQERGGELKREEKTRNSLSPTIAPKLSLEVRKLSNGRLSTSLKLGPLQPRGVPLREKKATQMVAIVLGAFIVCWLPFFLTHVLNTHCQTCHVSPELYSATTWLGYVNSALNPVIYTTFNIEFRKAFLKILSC
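Cells expressing the human receptor were seeded at 1500 cells/well, incubated overnight at 37 degrees C in 5% CO2, then exposed to library compounds with dopamine controls for 90 minutes at 37 degrees C before luminescent detection.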
D1 antag: Antagonist of Human D 1 Dopamine Receptor: qHTS; HEK293 TREx D1 cells, calcium flux, dopamine EC80; hits give low values; D(1A) dopamine receptor (Homo sapiens), P21728; hit rate 3.2% among 360,000; activity change, negative = inhibition, % at 10 µM; AID 504652, 2011; in the data active = activity change below about -30%
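Kinetic fluorescence of a calcium dye serves as the read-out. D1-expressing Hek293 Trex cells, induced overnight at 30 C, are exposed to compound for 180 s before an EC80 dopamine addition, then read 180 s further.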
DRD3 agonist: qHTS of D3 Dopamine Receptor Agonist: qHTS. D(3) dopamine receptor (Homo sapiens), P35462. D3R DiscoveRx beta-arrestin cells, luminescence, 90 min. max activation, %. hit rate 0.58% among 410,000. AID 652048, 2013; in the data active = max activation above about 30%
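Agonist mode: compounds and dopamine controls were applied to plated cells for 90 min at 37 degrees C after an overnight attachment at 1500 cells/well. Luminescent read-out followed 30 - 60 minutes at room temperature with DiscoveRx detection reagent.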
Hits are given with their value; - = inactive; ? = inconclusive; . = no result given. This is a sample that favours compounds with a hit; in the whole collection about 6% have one here.

SMILES | D1 PAM | D1 agonist | D3 antag | D1 antag | DRD3 agonist
CCCOc1ccc(-c2cccc(NS(=O)(=O)c3cc(OC)ccc3OC)c2)nn1 | - | - | . | - | -
Cc1ccc(Cl)cc1NC(=O)NCc1cccn1Cc1ccc(F)cc1 | - | - | . | - | -
CC1=C(C)/C(=N\OS(=O)(=O)c2ccccc2)C=CC1=O | - | - | -89 | - | -
O=c1c2[nH]c3cc(Br)sc3c2cnn1Cc1ccccc1F | - | - | . | - | .
Cc1cc2[nH]c(=S)[nH]c2cc1C | - | - | - | - | -
COc1cccc(/C=C/C(=O)OCC(=O)NCC2CCCCC2)c1OC | - | - | - | - | -
CC(Oc1ccc(Cl)cc1Cl)C(=O)NCCN1CCOCC1 (centres undefined) | - | - | - | - | -
COc1ccccc1NC(=O)CSc1nnc(Cc2cccn2C)n1CCc1ccccc1 | - | - | - | -31 | -
Cc1ccc(C)c(NC(=O)C2(C)CCN2C(=O)C(C)C)c1 (centres undefined) | . | . | - | . | -
O=C(NCc1ccccc1)C(C1CC1)n1c(Cc2cc(F)cc(F)c2)nc2ccccc21 (centres undefined) | . | . | - | . | -
CCOC(=O)Cn1c(=N)n(CCOc2ccc3ccccc3c2)c2ccccc21 | - | 32.3 | - | - | -
CN1CCc2c(sc(NC(=O)Cc3ccc(F)cc3)c2C(N)=O)C1 | - | - | -51 | - | -
CCOc1ccc(CCNC(=O)COC(=O)c2ccc(S(C)(=O)=O)cc2)cc1OCC | - | - | - | - | -
COc1ccc(C(=O)N(C)CCCC2CCCC2)cc1OC1CCN(C(C)=O)CC1 | - | - | - | - | -
O=C(Cc1cccc2ccccc12)NCC(=O)Nc1ccccc1F | - | - | - | -51 | -
Fc1cc2[nH]c(=S)[nH]c2cc1Cl | - | - | - | -41 | -
Cc1ccc(-c2nnc(SCC(=O)NCCN3C(=O)CSC3=O)n2C)cc1 | - | - | - | - | -
CN(CCOc1ccc(F)cc1)Cc1ccccc1 | - | - | -69.5 | - | -
Cc1cccc(Cc2c(C)nc3nc(SCc4cccc(F)c4)nn3c2C)c1 | - | - | . | - | -
CN(CC(=O)Nc1ccccc1Cl)C(=O)c1cccc(S(=O)(=O)N2CCN(Cc3ccccc3)CC2)c1 | - | - | - | - | -
Cc1ccc(NC(=O)CN(C)C(=O)c2ccc(-n3cncn3)c([N+](=O)[O-])c2)cc1 | - | - | - | -55 | -
O=C(Nc1nc(-c2ccccc2)cs1)c1cccc([N+](=O)[O-])c1 | - | - | -69 | - | -
Cc1ccc(Cl)cc1-n1ncc2c(NCc3ccc(F)cc3)ncnc21 | - | 77.3 | . | -61.1 | -
CCOc1ccccc1N1CCN(Cc2ccc(OC)c(OC)c2OC)CC1 | - | - | -141.0 | - | -
CC(C)c1nn2c(=O)cc(COC(=O)c3ccc(NC(=O)c4cccs4)cc3)nc2s1 | - | - | . | - | -
SMILES | D1 PAM | D1 agonist | D3 antag | D1 antag | DRD3 agonist
C=CCSc1ncc(-c2ccccc2)cn1 | - | - | - | -30.7 | -
CCc1cccc(NC(=O)Cn2c(-c3ccccc3)cc(C(C)=O)c2C)c1 | - | - | - | -33 | -
Cc1nc(-c2ccccc2)sc1C1(C)CC(c2cccc(F)c2)=NO1 (centres undefined) | . | . | - | . | -
O=C1c2c(-c3ccc(Br)cc3)noc2CCN1Cc1cn(Cc2cccnc2)nn1 | . | . | - | . | -
CCCCCCCNC(=O)C1(CC2CC(c3ccc(Cl)cc3)=NO2)CCN(C(=O)OC(C)(C)C)CC1 (centres undefined) | - | - | - | - | -
Cc1ccc(-c2csc(N3CCN(c4cc5c(cc4Cl)nc(C)n5CCN4CCCCC4)CC3)n2)cc1 | - | - | ? | -38.7 | -
COC(=O)c1cc(OC)c(OC)cc1NC(=O)c1c(-c2ccccc2Cl)noc1C | - | - | - | - | 44
O=C(Nc1cnn(Cc2ccc(Cl)cc2Cl)c1)c1noc2c1CCc1ccccc1-2 | - | - | . | - | -
Cc1c(Cl)cccc1NC(=O)c1ncn[nH]1 | - | - | - | - | -
Cc1ccc(NC(=O)Cn2cc(C(=O)C3CCCCC3)c3ccccc32)cc1 | - | - | . | - | -
